The nature of assay [1]: qHTS assay to identify small molecule agonists of the sonic hedgehog signaling (Shh) pathway (AID 1259368).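 For activity change: NIH/3T3-derived 3T3Gli1-Luc cells carrying a stable Gli1-driven firefly luciferase reporter; series mostly up to about 92 µM.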 Note: nearly all actives have a fitted effect of over 15% in size. Note: potency is the fitted concentration of half-maximal effect. The essentials:
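Quantitative high-throughput format using a Gli1-driven firefly luciferase reporter line derived from NIH/3T3 cells. After a 24 hr compound treatment at 37 C and 5% CO2, luminescence reported Gli1 response element activity.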
(In qHTS, concentration-response curves come from the screen itself.)

Assay [2] can be described thus: qHTS assay to identify small molecule antagonists of the sonic hedgehog signaling (Shh) pathway (AID 1259369). Note: nearly all actives have a fitted effect of over 45% in size. Note: potency is the fitted concentration of half-maximal effect. The essentials: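 Stable Gli1-Luc reporter NIH/3T3 clone; quantitative HTS in stimulated mode with conditioned medium. Luminescence measured after 24hr compound treatment at 37 C.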
In assay [3] the target is Estrogen receptor beta (Homo sapiens) (UniProt Q92731). Nature of the assay: qHTS assay to identify small molecule agonists of the estrogen receptor beta (ER-beta) signaling pathway (AID 1259377; active = well fitted activation curve with a large enough effect in the signal ratio in the repeat runs, not every such curve was filed as active; the % refers to the signal ratio). The essentials:
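qHTS in ER-beta-UAS-bla HEK293T cells: 6 hr settling, then 16 hr compound at 37C, then LiveBLAzer substrate 2 h at RT before fluorescence reading.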

Assay [4] shares this target. Nature of the assay: qHTS assay to identify small molecule antagonists of the estrogen receptor beta (ER-beta) signaling pathway (AID 1259378; active = well fitted inhibition curve with a large enough effect in the signal ratio in the repeat runs, not every such curve was filed as active; the % refers to the signal ratio; note: potency is the fitted concentration of half-maximal effect). A digest of the protocol: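 Antagonist mode: compounds added to beta-lactamase reporter HEK293T ER-beta-UAS cells stimulated with E2 (1nM final), 16 hr at 37C. LiveBLAzer B/G FRET substrate, 2 hours room temperature, fluorescence read-out.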

Assay [5] can be described thus: qHTS assay to identify small molecule agonists of the androgen receptor (AR) signaling pathway in the presence of an antagonist - cell viability counter screen (AID 1259379; active = well fitted curve in the direction sought with a large enough effect in the repeat runs; an effect the other way counts as inactive or inconclusive; note: nearly all actives have a fitted effect of over 25% in size; note: potency is the fitted concentration of half-maximal effect;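 for activity change, negative = cytotoxicity: MDA-kb2 human breast cancer cells carrying an MMTV luciferase reporter; series mostly up to about 92 µM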). A digest of the protocol: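 Nilutamide-containing (3.0uM final) MDA-kb2 cultures, 3,000 cells/well, were treated with compounds across 15 concentrations. After 16 hr at 37C with no CO2, cell viability was determined by CellTiter-Fluor fluorescence in the luciferase assay wells.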

Assay [6] in a line: qHTS assay to identify small molecule agonists of the estrogen receptor beta (ER-beta) signaling pathway - cell viability counter screen (AID 1259380; active = well fitted curve in the direction sought with a large enough effect in the repeat runs; an effect the other way counts as inactive or inconclusive; note: nearly all actives have a fitted effect of over 30% in size; note: potency is the fitted concentration of half-maximal effect). A digest of the protocol:
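Steps: plate ER-beta-UAS-bla HEK293T cells, rest 6 hr; add compounds in DMSO; incubate 16 hr at 37C, 5% CO2; add FRET substrate 2 hr; add CellTiter-Glo, wait 30 min at room temperature; read luminescence.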

For assay [7], the target named is Androgen receptor (Homo sapiens) (UniProt P10275). Kind of assay: qHTS assay to identify small molecule agonists of the androgen receptor (AR) signaling pathway in the presence of an antagonist (AID 1259381). Note: nearly all actives have a fitted effect of over 15% in size. Note: potency is the fitted concentration of half-maximal effect. A digest of the protocol: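 Reporter-gene luminescence from MDA-kb2 cells exposed 16hr at 37C (0% CO2) to 15-point compound titrations with 3.0uM final nilutamide as AR antagonist.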
Chain of Androgen receptor (Homo sapiens) (P10275 whole entry, looked up): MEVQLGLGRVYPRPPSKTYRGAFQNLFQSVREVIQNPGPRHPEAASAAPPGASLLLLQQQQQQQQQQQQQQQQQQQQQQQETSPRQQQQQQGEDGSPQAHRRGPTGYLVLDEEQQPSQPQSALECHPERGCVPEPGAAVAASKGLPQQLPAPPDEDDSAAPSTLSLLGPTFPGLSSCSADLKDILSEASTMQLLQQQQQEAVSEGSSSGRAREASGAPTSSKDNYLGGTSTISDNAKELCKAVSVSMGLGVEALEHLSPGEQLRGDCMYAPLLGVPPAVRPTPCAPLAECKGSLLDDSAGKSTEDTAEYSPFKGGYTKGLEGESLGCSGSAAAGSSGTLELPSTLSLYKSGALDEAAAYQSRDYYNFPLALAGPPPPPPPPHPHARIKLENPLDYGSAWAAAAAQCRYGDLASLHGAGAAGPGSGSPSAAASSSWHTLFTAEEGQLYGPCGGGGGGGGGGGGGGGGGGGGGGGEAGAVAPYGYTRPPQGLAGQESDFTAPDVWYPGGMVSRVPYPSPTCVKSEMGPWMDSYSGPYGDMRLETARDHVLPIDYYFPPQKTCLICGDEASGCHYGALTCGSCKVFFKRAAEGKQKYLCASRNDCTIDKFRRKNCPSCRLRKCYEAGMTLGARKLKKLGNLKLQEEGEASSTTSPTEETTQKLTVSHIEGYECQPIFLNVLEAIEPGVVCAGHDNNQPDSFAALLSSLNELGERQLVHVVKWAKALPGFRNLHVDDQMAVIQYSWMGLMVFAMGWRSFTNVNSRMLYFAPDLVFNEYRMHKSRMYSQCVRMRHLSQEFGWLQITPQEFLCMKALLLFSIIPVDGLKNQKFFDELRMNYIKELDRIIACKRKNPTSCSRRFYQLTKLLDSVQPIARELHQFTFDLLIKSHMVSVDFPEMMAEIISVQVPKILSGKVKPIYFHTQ

Assay [8] in a line: qHTS assay to identify small molecule antagonists of the estrogen receptor beta (ER-beta) signaling pathway - cell viability counter screen (AID 1259382; active = well fitted curve in the direction sought with a large enough effect in the repeat runs; an effect the other way counts as inactive or inconclusive;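 note: HEK293T cells carrying ER-beta-UAS-bla reporter stimulated with estradiol; series mostly up to about 92 µM; nearly all actives have a fitted effect of over 55% in size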). A digest of the protocol:
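Viability is scored by CellTiter-Glo luminescence (30 min, room temperature) in ER-beta-UAS-bla HEK293T wells already read for reporter fluorescence. Compound exposure lasts 16 hr at 37C alongside 1nM 17-beta-estradiol in charcoal-stripped serum medium.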

The target in assay [9] is Estrogen receptor (Homo sapiens) (UniProt P03372). Kind of assay: qHTS assay to identify small molecule agonists of the estrogen receptor alpha (ER-alpha) signaling pathway in the presence of an antagonist (AID 1259383). For activation: top concentration of the series differs between compounds. Note: nearly all actives have a fitted effect of over 15% in size. Note: potency is the fitted concentration of half-maximal effect. The essentials:
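Readout was ERE-driven luciferase luminescence in VM7Luc4E2 cells, which express full-length ER-alpha endogenously. Compounds were tested at 15 concentrations for 22hr alongside 10.0nM ICI-182,780 (final concentration).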

A short description of assay [10]: qHTS assay to identify small molecule agonists or antagonists of the thyroid stimulating hormone receptor (TSHR) signaling pathway - wild type cell line counter screen (AID 1259384). A digest of the protocol: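 Counter screen in untransfected Hek293: compounds (15-point titration, triplicate) plus phosphodiesterase inhibitor Ro20-1724 added after 18 h plating; 30 min RT. Intracellular cAMP via competitive d2/cryptate immunoassay, 1 h incubation.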

Where “and” joins values, the source holds several entries; their conditions need not be identical. Identical values can stand only once. Inconclusive results are not listed. The source holds several records for some structures; these can differ, active in one and inactive in another. Calls of active or inactive are those of the source. Unless noted, calls come from the whole dose curve.
% is set by controls: 0 for no effect and ±100 for the full control effect.

Chain of Estrogen receptor beta (Homo sapiens) (Q92731 whole entry, looked up): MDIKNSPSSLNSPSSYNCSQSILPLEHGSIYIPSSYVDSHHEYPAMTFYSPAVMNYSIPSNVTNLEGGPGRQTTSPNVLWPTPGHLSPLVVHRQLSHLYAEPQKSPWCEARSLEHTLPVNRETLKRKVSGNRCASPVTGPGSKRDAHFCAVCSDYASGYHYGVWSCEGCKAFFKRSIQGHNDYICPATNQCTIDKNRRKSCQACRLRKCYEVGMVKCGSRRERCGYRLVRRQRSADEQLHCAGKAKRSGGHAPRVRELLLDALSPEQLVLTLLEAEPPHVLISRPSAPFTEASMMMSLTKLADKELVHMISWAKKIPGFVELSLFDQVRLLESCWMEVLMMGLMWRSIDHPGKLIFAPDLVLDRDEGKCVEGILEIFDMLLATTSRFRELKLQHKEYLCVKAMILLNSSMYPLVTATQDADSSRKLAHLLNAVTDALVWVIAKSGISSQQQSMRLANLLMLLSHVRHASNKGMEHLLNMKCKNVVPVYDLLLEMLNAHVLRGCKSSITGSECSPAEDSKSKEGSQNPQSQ
Chain of Estrogen receptor (Homo sapiens) (P03372 whole entry, looked up): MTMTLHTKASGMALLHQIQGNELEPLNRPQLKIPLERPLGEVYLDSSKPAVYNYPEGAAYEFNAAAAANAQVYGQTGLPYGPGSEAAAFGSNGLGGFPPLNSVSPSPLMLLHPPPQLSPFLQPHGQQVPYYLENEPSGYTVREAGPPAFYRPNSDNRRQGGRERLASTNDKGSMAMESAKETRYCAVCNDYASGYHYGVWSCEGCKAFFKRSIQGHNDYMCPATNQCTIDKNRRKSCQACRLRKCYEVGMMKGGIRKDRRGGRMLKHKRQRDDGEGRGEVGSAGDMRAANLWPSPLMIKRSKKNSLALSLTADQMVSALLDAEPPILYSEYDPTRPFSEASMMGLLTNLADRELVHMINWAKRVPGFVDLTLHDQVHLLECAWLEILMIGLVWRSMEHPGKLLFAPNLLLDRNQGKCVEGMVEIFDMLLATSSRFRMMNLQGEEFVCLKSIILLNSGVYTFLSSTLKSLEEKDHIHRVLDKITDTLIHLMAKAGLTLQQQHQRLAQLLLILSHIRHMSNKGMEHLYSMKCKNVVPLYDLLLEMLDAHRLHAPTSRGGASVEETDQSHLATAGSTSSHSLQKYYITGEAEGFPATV

Consider `COc1ccc(CCC(=O)c2c(O)cc(O[C@@H]3O[C@H](CO)[C@@H](O)[C@H](O)[C@H]3O[C@@H]3O[C@@H](C)[C@H](O)[C@@H](O)[C@H]3O)cc2O)cc1O`, for which the Potency result in assay [1], in assay [2], in assay [3], in assay [4], in assay [5] and in assay [6] was “inactive” in each case. For the same compound, the Potency result in assay [7], in assay [8] and in assay [9] was “inactive” each time. In addition, the compound was called inactive in assay [10].

Turning to `CCCC(=O)O[C@]1(C(=O)COC(=O)CC)CC[C@H]2[C@@H]3CCC4=CC(=O)CC[C@]4(C)[C@H]3[C@@H](O)C[C@@]21C`, in assay [1], the activity change is -1.53% [at 18.9 µM, stronger effect = higher value] (inactive). The activity change, negative = inhibition in [2] was -24.8% [at 19 µM] (inactive). Also, the activation in assay [3] is 6.24% [at 19 µM] (inactive); in assay [9], 0.91% [at 19 µM] (inactive). Also, the activity, negative = inhibition in assay [4] was 1.87% [at 19 µM] (inactive). Besides, the activity change, negative = cytotoxicity in assay [5] is 0.279% [at 19 µM] (inactive); in [8] it was 2.67% [at 19 µM] (inactive). Further, the Potency in [7] was 0.184 µM (active). In addition, the cAMP activity change in assay [10] was 6.72% [at 18.9 µM] (inactive).

As for `Cn1c(=O)c2c(ncn2CC(=O)O)n(C)c1=O`, the Potency entry in [1], in [2], in assay [3], in assay [4], in [5] and in [7] was “inactive” throughout. Moreover, the Potency entry in [8] and in [9] was “inactive” each time. In addition, the result in assay [10] was inactive.

In the case of `O=C(O)c1cccc(O)c1`, the Potency result in assay [1], in [2], in assay [3], in [5], in [6] and in assay [8] was “inactive” throughout. Besides, the Potency result in [9] was “inactive”.

Turning to `CC#N`, the Potency result in assay [1], in assay [2], in [3], in assay [5], in assay [6] and in assay [8] was “inactive” in each case. In addition, the Potency entry in assay [9] was “inactive”. Further, the compound was called inactive in assay [10].

In the case of `O=Cc1c(Cl)cccc1Cl`, the Potency result in assay [1], in assay [2], in assay [3], in [5], in assay [6] and in assay [8] was “inactive” throughout. Besides, the Potency entry in assay [9] is “inactive”. For the same compound, the compound was classed as inactive in assay [10].

In the case of `CCn1cc(C(=O)O)c(=O)c2cc(F)c(N3CCNCC3)nc21`, the Potency entry in assay [1], in assay [2], in assay [3], in assay [4], in assay [5] and in assay [6] was “inactive” in each case. For the same compound, the Potency result in [8] and in assay [9] was “inactive” in each case. The compound was classed as inactive in assay [10].

For the compound `CC(=O)N(c1onc(C)c1C)S(=O)(=O)c1ccc(N)cc1`, the Potency entry in assay [1], in [2], in [3], in assay [4], in assay [5] and in assay [6] was “inactive” each time. Moreover, the Potency result in [8] and in assay [9] was “inactive” in each case. In assay [10], the outcome was inactive.

As for `CO[C@H]1O[C@H](CO)[C@@H](O)[C@H](O)[C@H]1O`, the Potency result in assay [1], in [2], in assay [3], in assay [4], in [5] and in assay [8] was “inactive” each time.

For the compound `Cc1oncc1C(=O)Nc1ccc(C(F)(F)F)cc1`, the Potency in assay [1] was 15.4 µM (active) and 9.44 µM (active); in assay [2], 27.3 µM (active) and inactive; in assay [9] it was 3.06 µM (active) and inactive. For the same compound, the Potency entry in [3], in [5], in assay [6] and in assay [8] was “inactive” throughout. The compound was classed as inactive in [10].

Consider `CCNC(=O)N1CCN(CCCC(c2ccc(F)cc2)c2ccc(F)cc2)CC1`, for which the Potency entry in assay [1], in assay [3], in assay [8] and in assay [9] was “inactive” each time. Further, the Potency in [2] is 3.35 µM (active); in [4] it was 21.1 µM (active); in [5] it was 26.6 µM (active). In addition, the compound was classed as inactive in [10].

As to `CCCCCC=CCC=CCCCCCCCC(=O)OCC`, the Potency entry in assay [1], in [2], in assay [3], in assay [4], in assay [5] and in assay [8] was “inactive” throughout. Besides, in assay [9], the Potency entry is “inactive”. In addition, in [6], the Potency is 29.8 µM (active). The compound was classed as inactive in [10].

In the case of `C/C=C(\C)C(=O)OCCC(C)CCC=C(C)C` (centres undefined), the Potency entry in assay [1], in assay [2], in assay [3], in assay [4], in assay [5] and in assay [6] was “inactive” in each case. The Potency result in assay [8] is “inactive”.

In the case of `CCCOCCOCCO`, the Potency result in [1], in [2], in assay [3], in assay [5], in [6] and in assay [8] was “inactive” in each case. In addition, the Potency entry in assay [9] is “inactive”. Besides, the result in assay [10] was inactive.

Consider `CCCCCCCCCCCC[N+](C)(C)CC(=O)[O-]`, for which the Potency entry in assay [1], in assay [2], in assay [3], in assay [4], in assay [5] and in assay [9] was “inactive” throughout. The outcome in assay [10] was inactive.

Regarding `COC(OC)(C(=O)c1ccccc1)c1ccccc1`, the Potency result in assay [1], in [2], in [3], in assay [4], in [5] and in [6] was “inactive” throughout. Moreover, the Potency entry in [8] was “inactive”. In addition, the compound was called inactive in assay [10].

Regarding `CN1CCCN=C1/C=C/c1cccs1`, the Potency entry in [1], in [2], in assay [3], in assay [4], in [5] and in assay [6] was “inactive” throughout. Moreover, the Potency result in [8] and in assay [9] was “inactive” in each case. Also, the outcome in assay [10] was inactive.

`CC(C)CCCCCOC(=O)CCCCC(=O)OCCCCCC(C)C`: the Potency entry in [1], in assay [2], in assay [3], in assay [4], in assay [5] and in [8] was “inactive” in each case. The result in assay [10] was inactive.

As to `Cc1ccccc1N1C(=O)c2cc(S(N)(=O)=O)c(Cl)cc2NC1C` (centres undefined), the Potency entry in assay [1], in assay [2], in assay [3], in assay [4], in assay [5] and in assay [8] was “inactive” throughout. Moreover, the result in [10] was inactive.

As to `Cc1nccn1-c1ccc(Sc2cccc(C3(C(N)=O)CCOCC3)c2)cc1`, the Potency entry in assay [1], in assay [3], in assay [8] and in assay [9] was “inactive” throughout. The Potency in [2] is 3.06 µM (active); in assay [4] it was 9.69 µM (active); in assay [5] it was 8.63 µM (active). For the same compound, in assay [10], the result was inactive.

Turning to `NCC1CCCC(CN)C1` (centres undefined), the Potency result in [1], in assay [2], in assay [3], in assay [4], in [5] and in [6] was “inactive” throughout. In addition, the Potency entry in [7] and in assay [8] was “inactive” each time.

Turning to `Cc1cc(O)c(C(C)C)cc1Cl`, the Potency entry in assay [1], in [3], in assay [4], in [5], in assay [6] and in assay [8] was “inactive” in each case. Also, in [9], the Potency entry is “inactive”. For the same compound, the Potency in [2] is 15.4 µM (active) and inactive. Also, in assay [10], the compound was called inactive.

As to `CC1(C)O[C@@H]2C[C@H]3[C@@H]4CCC5=CC(=O)C=C[C@]5(C)[C@H]4[C@@H](O)C[C@]3(C)[C@]2(C(=O)CO)O1`, the Potency result in [1], in assay [2], in assay [3], in assay [4], in [5] and in assay [6] was “inactive” each time. The Potency entry in assay [8] and in [9] was “inactive” each time. For the same compound, the result in [10] was inactive.

For the compound `CC(=O)Nc1ccccc1C`, the Potency entry in assay [1], in assay [2], in assay [3], in assay [4], in assay [5] and in assay [8] was “inactive” each time. The Potency entry in assay [9] was “inactive”.

For the origin of these results see PubChem BioAssay (Tox21).
